{"source": "PubChem BioAssay (NCATS)", "key": {"[1]": {"target": "Bile acid receptor (Homo sapiens) (UniProt Q96RI1)", "sequence (Q96RI1 whole entry, looked up)": "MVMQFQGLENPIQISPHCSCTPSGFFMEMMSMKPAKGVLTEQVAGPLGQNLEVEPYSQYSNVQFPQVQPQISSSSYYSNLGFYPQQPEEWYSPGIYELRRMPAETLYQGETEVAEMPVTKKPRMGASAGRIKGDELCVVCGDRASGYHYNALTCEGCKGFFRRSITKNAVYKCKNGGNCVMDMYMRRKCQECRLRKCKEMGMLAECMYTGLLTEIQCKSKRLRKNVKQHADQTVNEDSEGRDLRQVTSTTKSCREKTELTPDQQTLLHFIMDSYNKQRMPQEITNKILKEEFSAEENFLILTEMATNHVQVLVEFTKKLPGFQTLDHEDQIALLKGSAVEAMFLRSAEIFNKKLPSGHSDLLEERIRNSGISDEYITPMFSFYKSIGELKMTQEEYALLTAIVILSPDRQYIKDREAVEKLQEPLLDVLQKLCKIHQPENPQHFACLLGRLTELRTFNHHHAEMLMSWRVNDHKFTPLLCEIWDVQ", "test": "qHTS assay for small molecule antagonists of farnesoid X receptor signaling (AID 588526); further: on the % scale 0 is the no-effect control and ±100 the full control effect", "outline": "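Concentration-response titrations were fitted to the Hill equation for half-maximal inhibition and maximal response, with data normalised to 50 uM chenodeoxycholic acid and DMSO control wells. Cells: FXR-UAS-bla HEK293T, dialyzed FBS.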"}, "[2]": {"target": "Bile acid receptor (Homo sapiens) (UniProt Q96RI1)", "test": "qHTS assay for small molecule agonists of farnesoid X receptor signaling (AID 588527);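 further: series mostly up to about 77 µM; 0% = vehicle basal and 100% = reference agonist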", "conditions": "HEK293T FXR-UAS-bla, beta-lactamase ratio, 16 h; activation: stronger effect = higher value", "outline": "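FXR-UAS-bla HEK293T, 10% dialyzed FBS; cpds up to 92 uM titration, 16 h 37 C; CCF4 dye 2 h RT; fluorescence. Normalized to chenodeoxycholic acid 100 uM (100%) and DMSO (0%); Hill fit gives EC50, efficacy.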"}, "[3]": {"target": "Glucocorticoid receptor (Homo sapiens) (UniProt P04150)", "sequence (P04150 whole entry, looked up)": "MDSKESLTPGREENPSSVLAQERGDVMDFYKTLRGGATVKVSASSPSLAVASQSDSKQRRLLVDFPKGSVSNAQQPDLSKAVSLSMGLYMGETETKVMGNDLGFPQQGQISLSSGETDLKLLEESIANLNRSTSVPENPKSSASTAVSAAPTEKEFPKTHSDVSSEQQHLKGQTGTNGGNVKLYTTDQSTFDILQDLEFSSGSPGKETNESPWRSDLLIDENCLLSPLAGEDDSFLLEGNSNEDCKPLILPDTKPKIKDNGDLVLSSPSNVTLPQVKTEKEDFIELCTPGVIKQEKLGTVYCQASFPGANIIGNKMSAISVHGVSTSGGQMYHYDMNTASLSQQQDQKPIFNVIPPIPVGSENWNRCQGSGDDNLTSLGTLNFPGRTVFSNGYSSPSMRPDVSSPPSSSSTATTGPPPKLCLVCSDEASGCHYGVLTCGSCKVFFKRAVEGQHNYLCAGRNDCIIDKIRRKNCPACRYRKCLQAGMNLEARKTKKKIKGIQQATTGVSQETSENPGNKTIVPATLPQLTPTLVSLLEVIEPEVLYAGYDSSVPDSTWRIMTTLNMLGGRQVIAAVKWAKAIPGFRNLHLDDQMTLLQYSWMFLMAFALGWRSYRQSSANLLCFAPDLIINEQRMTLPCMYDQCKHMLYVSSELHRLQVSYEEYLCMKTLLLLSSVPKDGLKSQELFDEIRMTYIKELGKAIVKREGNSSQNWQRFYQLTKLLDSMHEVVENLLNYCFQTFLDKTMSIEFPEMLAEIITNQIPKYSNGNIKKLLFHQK", "test": "qHTS assay for small molecule agonists of glucocorticoid receptor signaling (AID 588532; active means well fitted curve in the direction sought with a large enough effect in the signal ratio, with a control signal flat; the % refers to the signal ratio;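 further: 100% = dexamethasone at 0.1 µM and 0% = DMSO only wells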)", "conditions": "HeLa MMTV-bla, beta-lactamase ratio, agonist, 18 h; activation: stronger effect = higher value, percent of dexamethasone control, DMSO zero", "outline": "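MMTV-bla HeLa, beta-lactamase reporter; medium with 1% charcoal/dextran-stripped FBS; cpds up to 92 uM, 18 h, 37 C; CCF4 readout 460/530 nm; Hill fit → EC50, efficacy vs 0.1 uM dexamethasone = 100%.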"}, "[4]": {"target": "Glucocorticoid receptor (Homo sapiens) (UniProt P04150)", "test": "qHTS assay for small molecule antagonists of glucocorticoid receptor signaling (AID 588533; active means well fitted inhibition curve with a large enough effect in the signal ratio, with a control signal flat, not every such curve was filed as active; the % refers to the signal ratio; further: on the % scale 0 is the no-effect control and ±100 the full control effect)", "outline": "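Antagonist-mode qHTS: compound titrations added to GRE-bla HeLa cells, then dexamethasone 2 nM final; 18 h, 37 C. CCF4 FRET fluorescence normalized to dexamethasone and DMSO; IC50 from Hill fit.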"}, "[5]": {"target": "Peroxisome proliferator-activated receptor delta (Homo sapiens) (UniProt Q03181)", "sequence (Q03181 whole entry, looked up)": "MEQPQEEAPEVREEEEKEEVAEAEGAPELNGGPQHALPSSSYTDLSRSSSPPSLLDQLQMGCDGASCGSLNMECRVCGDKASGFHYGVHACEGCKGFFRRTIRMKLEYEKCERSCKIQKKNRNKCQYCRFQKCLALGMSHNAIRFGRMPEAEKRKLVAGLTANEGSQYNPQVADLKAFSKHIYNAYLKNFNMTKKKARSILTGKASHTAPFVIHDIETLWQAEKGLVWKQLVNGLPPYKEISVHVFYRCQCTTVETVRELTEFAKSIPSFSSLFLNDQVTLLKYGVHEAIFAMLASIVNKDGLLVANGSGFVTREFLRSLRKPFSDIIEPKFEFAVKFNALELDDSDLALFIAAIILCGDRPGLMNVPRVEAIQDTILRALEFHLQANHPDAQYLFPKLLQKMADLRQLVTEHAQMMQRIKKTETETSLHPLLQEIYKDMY", "test": "qHTS assay for small molecule antagonists of peroxisome proliferator-activated receptor delta signaling (AID 588535; active means well fitted inhibition curve with a large enough effect in the signal ratio, with a control signal flat, not every such curve was filed as active; the % refers to the signal ratio)", "outline": "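Compounds tested in titration on PPAR-delta-UAS-bla HEK293T cells grown in charcoal/dextran-stripped serum (2%); beta-lactamase activity read via CCF4 emission at 460 and 530 nm.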"}, "[6]": {"test": "qHTS assay for small molecule agonists of the antioxidant response element (ARE) signaling pathway (AID 651741; active means well fitted activation curve with a large enough effect in the signal ratio; the % refers to the signal ratio; further: potency means the concentration at half of the fitted maximal effect; on activation: % of control where 0% means no effect)", "outline": "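Beta-lactamase reporter expression driven by the antioxidant response element in HepG2 cells was detected by fluorescence with LiveBLAzer B/G FRET substrate (2 h, room temperature) following 16 h compound treatment at 37 C.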"}, "[7]": {"test": "qHTS assay for small molecule activators of the nuclear factor-kappa B (NF-kB) signaling pathway (AID 651749; active means well fitted activation curve with a large enough effect in the signal ratio; the % refers to the signal ratio; further: series mostly up to about 77 µM; % of control where 0% means no effect)", "conditions": "NF-kB-bla ME-180 cells, beta-lactamase FRET ratio, 16 h; activation: stronger effect = higher value", "outline": "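Beta-lactamase reporter expression, controlled by NF-kB response elements in ME-180 cells, was quantified fluorometrically via FRET disruption; cells at 2,000/well had been incubated with 23 nL test compound for 16 hr.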"}, "[8]": {"target": "Cytochrome P450 3A4 (Homo sapiens) (UniProt P08684)", "sequence (P08684 whole entry, looked up)": "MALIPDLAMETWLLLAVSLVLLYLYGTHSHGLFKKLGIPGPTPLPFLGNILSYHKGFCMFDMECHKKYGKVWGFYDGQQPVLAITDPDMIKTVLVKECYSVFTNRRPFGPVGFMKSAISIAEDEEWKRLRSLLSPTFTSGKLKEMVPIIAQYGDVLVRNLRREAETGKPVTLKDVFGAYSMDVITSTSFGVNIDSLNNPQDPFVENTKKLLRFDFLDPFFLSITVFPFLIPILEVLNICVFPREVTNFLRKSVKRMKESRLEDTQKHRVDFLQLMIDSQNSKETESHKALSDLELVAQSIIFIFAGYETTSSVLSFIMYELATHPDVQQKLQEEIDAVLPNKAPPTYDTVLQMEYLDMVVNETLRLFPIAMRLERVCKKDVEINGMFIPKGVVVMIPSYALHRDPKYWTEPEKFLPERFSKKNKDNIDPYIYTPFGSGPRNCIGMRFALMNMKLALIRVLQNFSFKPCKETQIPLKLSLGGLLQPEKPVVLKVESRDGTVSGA", "test": "qHTS Assay for Activators of Cytochrome P450 3A4 (AID 885; active means well fitted curve in the direction sought with a large enough effect; an effect the other way counts as inactive or inconclusive; further: nearly all actives have a fitted effect of over 65% in size)", "outline": "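CYP3A4 activity: Luciferin-PPXE O-dealkylation, 25uM substrate, 200mM KPO4, RT throughout. Read-out is luciferase luminescence; higher values reflect activation.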"}, "[9]": {"test": "Cell Viability - LYMP2-001 (AID 921; active means well fitted curve in the direction sought with a large enough effect; an effect the other way counts as inactive or inconclusive; further: potency means the concentration at half of the fitted maximal effect; nearly all actives have a fitted effect of over 70% in size)", "outline": "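A lymphoblastoid cell line of human origin was treated with library compounds across a concentration series for 24 hours, and viable cell number was estimated from ATP-driven luciferase light output. Hill modeling gave AC50.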"}, "[10]": {"test": "MultiTox-Fluor Cytotoxicity Assay - LYMP1-002 - Live Cells (AID 955; active means well fitted curve in the direction sought with a large enough effect; an effect the other way counts as inactive or inconclusive; further: potency means the concentration at half of the fitted maximal effect)", "outline": "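LYMP1-002 lymphoblastoid cells; 2500 cells/well; 16 hr compound exposure, 37 C; MultiTox-Fluor reagent 60 min RT; live-cell fluorescence Ex/Em=405/510; qHTS concentration-response, Hill-equation AC50; tetraoctylammonium bromide positive control.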"}, "[11]": {"test": "MultiTox-Fluor Cytotoxicity Assay - LYMP1-002 - Dead Cells (AID 960; active means well fitted curve in the direction sought with a large enough effect; an effect the other way counts as inactive or inconclusive; further: potency means the concentration at half of the fitted maximal effect; nearly all actives have a fitted effect of over 60% in size)", "outline": "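Readout: fluorescence at 485/520 from cell-impermeant bis-AAF-R110 cleaved by proteases leaking from damaged cells. LYMP1-002 lymphoblastoid line, 16 hr compound treatment at 37 C, concentration-response in qHTS format; Hill-equation AC50 values.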"}, "[12]": {"test": "MultiTox-Fluor Cytotoxicity Assay - LYMP1-003 - Dead Cells (AID 961; active means well fitted curve in the direction sought with a large enough effect; an effect the other way counts as inactive or inconclusive; further: potency means the concentration at half of the fitted maximal effect; nearly all actives have a fitted effect of over 70% in size)", "outline": "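Human lymphoblastoid LYMP1-003 cells (2500/well) were treated with compounds for 16 hr at 37 C in complete medium. Dead-cell protease release was read by bis-AAF-R110 fluorescence (Ex/Em 485/520). AC50 came from Hill fits, normalized to DMSO and 15 uM tetraoctylammonium bromide.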"}, "[13]": {"test": "Cell Viability - LYMP2-003 (AID 965; active means well fitted curve in the direction sought with a large enough effect; an effect the other way counts as inactive or inconclusive;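 further: potency means the concentration at half of the fitted maximal effect; cells exposed to compounds for 24 h before reading; nearly all actives have a fitted effect of over 50% in size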)", "outline": "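qHTS, human lymphoblastoid line, 2500 cells/well, complete medium. 24 h drug, 37 C. ATP-based luminescent readout; Hill-fit AC50.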"}, "[14]": {"target": "Vitamin D3 receptor (Homo sapiens) (UniProt P11473)", "sequence (P11473 whole entry, looked up)": "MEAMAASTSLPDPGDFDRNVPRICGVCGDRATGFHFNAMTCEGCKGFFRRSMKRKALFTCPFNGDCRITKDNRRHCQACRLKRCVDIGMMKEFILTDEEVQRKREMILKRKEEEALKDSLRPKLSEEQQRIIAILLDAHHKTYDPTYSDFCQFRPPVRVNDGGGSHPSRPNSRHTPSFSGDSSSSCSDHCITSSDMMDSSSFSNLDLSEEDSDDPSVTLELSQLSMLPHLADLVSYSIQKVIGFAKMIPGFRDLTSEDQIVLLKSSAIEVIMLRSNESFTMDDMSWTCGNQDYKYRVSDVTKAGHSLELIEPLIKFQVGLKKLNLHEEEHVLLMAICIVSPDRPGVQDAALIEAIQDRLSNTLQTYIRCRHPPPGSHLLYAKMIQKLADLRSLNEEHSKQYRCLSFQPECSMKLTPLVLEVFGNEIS", "test": "qHTS assay for small molecule agonists of vitamin D receptor signaling (AID 588543);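 further: 0% = DMSO basal and 100% = reference agonist control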", "outline": "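Measured: β-lactamase reporter activity (CCF4, 405 nm excitation, 460/530 nm emission) in HEK293T VDR-UAS-bla cells after 16 h compound exposure at 37 °C. Normalization against 50 nM 1α,25-dihydroxyvitamin D3 and DMSO; Hill-fit EC50.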"}, "[15]": {"test": "qHTS assay for small molecule agonists of retinoid X receptor alpha signaling (AID 588544)", "conditions": "HEK293T RXRa-UAS-bla, beta-lactamase reporter, 18 h; 530 nm emission"}, "[16]": {"test": "qHTS assay for small molecule activators of the human pregnane X receptor (PXR) signaling pathway (AID 720659; call rule not given here; further: 0% is about no effect)"}}, "note": "Where “and” joins values, the source holds several entries; their conditions need not be identical. Equal values may be shown once. Inconclusive results are not listed. Calls of active or inactive are those of the source. Unless noted, the call rests on the fitted dose curve.", "data": [{"smiles": "Clc1ccc([C@]2(Cn3cncn3)C[C@H](Br)CO2)c(Cl)c1", "values": [{"measurement": "Potency", "setting": "[1]", "value": "inactive"}, {"measurement": "activation", "setting": "[2]", "value": "0.21% (inactive) and -0.946% (inactive)"}, {"measurement": "activation", "setting": "[3]", "value": "-7.37% (inactive) and -0.86% (inactive)"}, {"measurement": "Potency", "setting": "[4]", "value": "inactive"}, {"measurement": "Potency", "setting": "[5]", "value": "inactive"}, {"measurement": "Potency", "setting": "[6]", "value": "inactive"}, {"measurement": "activation", "setting": "[7]", "value": "-1.6% (inactive) and -1.96% (inactive)"}]}, {"smiles": "O=Nc1ccc(Nc2ccccc2)cc1", "values": [{"measurement": "Potency", "setting": "[8]", "value": "inactive"}, {"measurement": "Potency", "setting": "[9]", "value": "2.51 µM (active)"}, {"measurement": "Potency", "setting": "[10]", "value": "6.31 µM (active)"}, {"measurement": "Potency", "setting": "[11]", "value": "3.98 µM (active)"}, {"measurement": "Potency", "setting": "[12]", "value": "5.01 µM (active)"}, {"measurement": "Potency", "setting": "[13]", "value": "7.94 µM (active)"}, {"measurement": "activation", "setting": "[2]", "value": "15.6% (inactive)"}, {"measurement": "outcome", "setting": "[14]", "value": "inactive"}, {"measurement": "Potency", "setting": "[6]", "value": "54.5 µM (active)"}]}, {"smiles": "CC(Oc1cc(Cl)c(Cl)cc1Cl)C(=O)O", "note": "(stereo unspecified)", "values": [{"measurement": "Potency", "setting": "[1]", "value": "inactive"}, {"measurement": "activation", "setting": "[3]", "value": "-0.156% (inactive)"}, {"measurement": "Potency", "setting": "[4]", "value": "inactive"}, {"measurement": "Potency", "setting": "[5]", "value": "inactive"}, {"measurement": "outcome", "setting": "[14]", "value": "inactive"}, {"measurement": "max response", "setting": "[15]", "value": -8.77, "unit": "%"}, {"measurement": "outcome", "setting": "[16]", "value": "inactive"}]}, {"smiles": "C/C(=N\\NC(=O)Nc1cc(F)cc(F)c1)c1ncccc1C(=O)O", "values": [{"measurement": "Potency", "setting": "[1]", "value": "inactive"}, {"measurement": "activation", "setting": "[2]", "value": "-2.37% (inactive) and 0.898% (inactive)"}, {"measurement": "activation", "setting": "[3]", "value": "10.9% (inactive) and -10.6% (inactive)"}, {"measurement": "Potency", "setting": "[4]", "value": "inactive"}, {"measurement": "outcome", "setting": "[14]", "value": "inactive"}, {"measurement": "max response", "setting": "[15]", "value": "4% and -10.7%"}, {"measurement": "Potency", "setting": "[6]", "value": "inactive"}, {"measurement": "activation", "setting": "[7]", "value": "0.367% (inactive) and -2.66% (inactive)"}]}, {"smiles": "Cc1c(F)c(F)c(COC(=O)C2C(/C=C(\\Cl)C(F)(F)F)C2(C)C)c(F)c1F", "note": "(stereo unspecified)", "values": [{"measurement": "Potency", "setting": "[1]", "value": "inactive"}, {"measurement": "activation", "setting": "[2]", "value": "0.0589% (inactive)"}, {"measurement": "activation", "setting": "[3]", "value": "9.43% (inactive)"}, {"measurement": "Potency", "setting": "[5]", "value": "inactive"}, {"measurement": "outcome", "setting": "[14]", "value": "inactive"}, {"measurement": "activation", "setting": "[7]", "value": "-3.24% (inactive)"}]}, {"smiles": "CCNC(=O)NC(=O)/C(C#N)=N/OC", "values": [{"measurement": "Potency", "setting": "[1]", "value": "inactive"}, {"measurement": "activation", "setting": "[2]", "value": "-0.507% (inactive)"}, {"measurement": "activation", "setting": "[3]", "value": "3.07% (inactive)"}, {"measurement": "outcome", "setting": "[14]", "value": "inactive"}, {"measurement": "max response", "setting": "[15]", "value": 5.29, "unit": "%"}, {"measurement": "Potency", "setting": "[6]", "value": "61.1 µM (active)"}]}, {"smiles": "CC(C)(C)C(=O)[C@@H](Oc1ccc(Cl)cc1)n1cncn1", "values": [{"measurement": "activation", "setting": "[3]", "value": "6.65% (inactive)"}, {"measurement": "Potency", "setting": "[4]", "value": "inactive"}, {"measurement": "Potency", "setting": "[5]", "value": "inactive"}, {"measurement": "max response", "setting": "[15]", "value": 9.03, "unit": "%"}, {"measurement": "activation", "setting": "[7]", "value": "-1.55% (inactive)"}]}, {"smiles": "Brc1c(Br)c(Br)c(Br)c(Br)c1Br", "values": [{"measurement": "activation", "setting": "[3]", "value": "-0.0722% (inactive)"}, {"measurement": "Potency", "setting": "[4]", "value": "inactive"}, {"measurement": "Potency", "setting": "[5]", "value": "inactive"}, {"measurement": "max response", "setting": "[15]", "value": -7.75, "unit": "%"}, {"measurement": "activation", "setting": "[7]", "value": "-0.808% (inactive)"}, {"measurement": "outcome", "setting": "[16]", "value": "inactive"}]}, {"smiles": "CCOP(=S)(OCC)Oc1cnc2ccccc2n1", "values": [{"measurement": "Potency", "setting": "[1]", "value": "inactive"}, {"measurement": "activation", "setting": "[2]", "value": "1.65% (inactive)"}, {"measurement": "activation", "setting": "[3]", "value": "-1.45% (inactive)"}, {"measurement": "Potency", "setting": "[4]", "value": "inactive"}, {"measurement": "Potency", "setting": "[5]", "value": "inactive"}, {"measurement": "Potency", "setting": "[6]", "value": "inactive"}, {"measurement": "activation", "setting": "[7]", "value": "-0.487% (inactive)"}]}, {"smiles": "CCCCC(C#N)(Cn1cncn1)c1ccc(Cl)cc1", "note": "(stereo unspecified)", "values": [{"measurement": "activation", "setting": "[3]", "value": "-4.2% (inactive) and -7.49% (inactive)"}, {"measurement": "Potency", "setting": "[4]", "value": "inactive"}, {"measurement": "max response", "setting": "[15]", "value": 3.82, "unit": "%"}, {"measurement": "Potency", "setting": "[6]", "value": "inactive"}]}, {"smiles": "O=C(NC(=O)c1c(F)cccc1F)Nc1ccc(OC(F)(F)C(F)OC(F)(F)F)c(Cl)c1", "note": "(stereo unspecified)", "values": [{"measurement": "activation", "setting": "[3]", "value": "-15.7% (inactive)"}, {"measurement": "Potency", "setting": "[4]", "value": "inactive"}, {"measurement": "Potency", "setting": "[5]", "value": "inactive"}, {"measurement": "outcome", "setting": "[14]", "value": "inactive"}, {"measurement": "max response", "setting": "[15]", "value": -12.6, "unit": "%"}, {"measurement": "outcome", "setting": "[16]", "value": "inactive"}]}]}
